test system: TRPM6; conditions: concentration: 1 μM,replicates: in singlicate; n = 1
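Note: KINOMEscan kinase panel screen.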

Row | Compound | %Inh
1 | CN(c1cccc(CNc2nc(Nc3ccc4c(c3)CC(=O)N4)ncc2C(F)(F)F)c1)S(C)(=O)=O | 0%
2 | CC(=O)Nc1ccc(-c2cc3ncnc(SCC(=O)O)c3s2)cc1 | 23%
3 | COc1cccc(OC)c1C(=O)Nc1cccc(-c2nn3ccccc3c2-c2ccnc(Nc3cccc(F)c3)n2)c1 [GSK361065] | 4%
4 | CC(C(=O)NC1CCN(c2ccnc(Nc3ccc(F)cc3)n2)C1)c1ccc(Cl)cc1 (stereo not shown) [GSK1379713] | 0%
5 | Cc1ccc(CC(=O)N2CCc3cc(-c4cn(C)c5ncnc(N)c45)ccc32)cc1 [GSK2634758] | 5%
6 | Cl.Nc1n[nH]c2cc(-c3ccccn3)ccc12 [GSK2189892] | 0%
7 | Cl.c1ccc(Oc2ccc(Nc3ccnc4cc(-c5ccc(CN6CCNCC6)o5)ccc34)cc2)nc1 [GW567142] | 50%
8 | c1ccc(Oc2ccc(Nc3ccnc4ccc(-c5ccccn5)cc34)cc2)cc1 [GW407034] | 27%
9 | COc1cccc(C2=C(Nc3cccc(Cl)c3)C(=O)NC2=O)c1 [SB-341556] | 0%
10 | C[C@@H](Oc1cc(-n2cnc3cc(-c4cnn(C)c4)ccc32)sc1C(N)=O)c1ccccc1Cl [GSK580432] | 0%
11 | O=C(Nc1n[nH]c2cc(-c3ccco3)ccc12)C1CC1 [SB-737447] | 0%
12 | COc1cc2nccc(Nc3ccc(Oc4ccccc4)cc3)c2cc1OC.Cl [GI261656] | 58%
13 | CN(c1ccccc1CNc1nc(Nc2ccc3c(c2)CC(=O)N3)ncc1C(F)(F)F)S(C)(=O)=O | 0%

Reference: article PMC5540273 (PLoS ONE, 2017)
